TDP1 cell CPT: growth inhibition of DT40 Tdp1-/-;hTDP1 cells with camptothecin (screen for TDP1 inhibitors) | chicken DT40 Tdp1-/-;hTDP1 cells + 20 nM CPT, ATP luminescence, 48 h | actives 12% (n = 420,000) | Potency, µM (highest dose often 46.2 µM), usual class: inhibitors; note: nearly all actives have a fitted effect of over 55% in size
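Chicken DT40 Tdp1-/- cells stably complemented with human TDP1 were seeded at 400 cells/well in medium containing 20 nM camptothecin, exposed to pin-transferred compounds, and grown at 37 °C for at least 48 hr. Viability was read as ATP luminescence.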
RORgamma inh: inhibitors of mouse ROR gamma transcriptional activity. AID 2551. actives 5.4% (n = 310,000). Drosophila S2 Gal4-RORgamma UAS-luciferase reporter, 20 h. P51450. Potency, µM (highest dose often 53.6 µM), most hits filed as inhibitors; note: nearly all actives have a fitted effect of over 60% in size
Target sequence (P51450 whole entry, looked up, the tested form may be a part): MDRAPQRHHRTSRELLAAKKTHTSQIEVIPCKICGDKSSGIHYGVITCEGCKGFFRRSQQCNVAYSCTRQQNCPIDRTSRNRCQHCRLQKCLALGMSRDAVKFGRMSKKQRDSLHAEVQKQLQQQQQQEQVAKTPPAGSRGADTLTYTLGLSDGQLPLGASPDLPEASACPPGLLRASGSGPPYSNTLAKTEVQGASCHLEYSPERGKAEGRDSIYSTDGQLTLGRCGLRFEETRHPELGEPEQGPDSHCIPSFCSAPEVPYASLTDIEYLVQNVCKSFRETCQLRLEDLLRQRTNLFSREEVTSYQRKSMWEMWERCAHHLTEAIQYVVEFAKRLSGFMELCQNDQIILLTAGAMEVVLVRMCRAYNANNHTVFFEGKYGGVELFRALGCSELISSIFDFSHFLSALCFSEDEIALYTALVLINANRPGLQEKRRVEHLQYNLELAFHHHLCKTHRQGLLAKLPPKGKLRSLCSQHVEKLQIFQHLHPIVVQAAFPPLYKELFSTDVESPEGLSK
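Drosophila S2 cells stably expressing Gal4-DBD/mouse RORγ fusion under metallothionein promoter plus UAS-luciferase; compound 1 h, then 700 uM CuSO4 induction for 20 h at ambient temperature; inhibition read as reduced luminescence.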
LDHA inh: blocks human lactate dehydrogenase A. activity change, % (values are at about 110 or 230 µM). actives 0.15% (n = 480,000). purified LDHA, NADH/diaphorase-resazurin fluorescence; stronger effect = lower value. AID 1347041. P00338; in the data active = activity change below about -30%; inconclusive = mostly about -25% to -30%
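Enzyme activity of human lactate dehydrogenase 5 (2 nM; 0.06 mM NADH, 0.2 mM pyruvate, 5 min, RT) is measured via a resazurin/diaphorase fluorescence readout of residual NADH.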
DT40 TDP1 no CPT: qHTS for Inhibitors of human tyrosyl-DNA phosphodiesterase 1 (TDP1): qHTS in cells in absence of CPT; DT40 Tdp1-/- hTDP1 cells, no CPT, ATP luminescence, 48 h; Potency, µM (top dose mostly 46.2 µM), usual class: inhibitors; actives 15% (n = 420,000); AID 686978, 2013; note: nearly all actives have a fitted effect of over 55% in size
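Luminescent ATP content (CellTiter-Glo) served as the growth readout. Knockout chicken DT40 cells expressing human TDP1 were exposed to compounds without camptothecin for a minimum 48 hr at 37 °C.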
Gal4-VP16 FLuc: Gal4-VP16 reporter inhibition counter-screen; Drosophila S2 Gal4-VP16 UAS-luciferase, luminescence, 20 h; Potency, µM (top dose mostly 53.6 µM), usual class: inhibitors; actives 3.5% (n = 310,000); AID 2546;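 note: Gal4-VP16 expression switched on by copper sulfate through the metallothionein promoter; nearly all actives have a fitted effect of over 50% in size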
IL1B secr inh: inflammasome signaling inhibition, IL-1 beta readout; THP-1 LPS/ATP IL-1B secretion, AlphaLISA, 16 h; stronger effect = lower value; activity change, % at 57.5 µM; actives 4.7% (n = 360,000); in the data active = activity change below about -50%; inconclusive = mostly about -30% to -49%
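Secreted IL-1B measured by AlphaLISA bead assay after 16 h compound exposure of THP-1 cells; compounds (final up to 57.5 uM) added 1 h before LPS (250 ng/mL) and ATP (1.25 mM) stimulation; lower signal means less secretion.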
Numbers stand for hits. Compounds with a hit are over-represented: about 18% of the library has one in this group of screens. Unless noted, calls come from the whole dose curve; as a rule, active = well fitted curve in the direction sought with a large enough effect; inconclusive = small, poorly fitted or top-dose-only effect, or another doubt; inactive = no such curve, though single readings can be large; an effect the other way counts as inactive or inconclusive.

For CC(=O)O[C@H]1C[C@H](O[C@H]2[C@@H](O)C[C@H](O[C@H]3[C@@H](O)C[C@H](O[C@H]4CC[C@@]5(C)[C@H](CC[C@@H]6[C@@H]5C[C@@H](O)[C@]5(C)[C@@H](C7=CC(=O)OC7)CC[C@]65O)C4)O[C@@H]3C)O[C@@H]2C)O[C@H](C)[C@H]1O[C@@H]1O[C@H](CO)[C@@H](O)[C@H](O)[C@H]1O the results were TDP1 cell CPT 0.38µM and DT40 TDP1 no CPT 0.34µM.
For CC[C@@H]([C@H](C)O)n1ncn(-c2ccc(N3CCN(c4ccc(OC[C@@H]5CO[C@@](Cn6cncn6)(c6ccc(F)cc6F)C5)cc4)CC3)cc2)c1=O the results were TDP1 cell CPT inactive and DT40 TDP1 no CPT inconclusive.
Screening COc1cccc(N2CCN(C(=O)C3CCCN(S(=O)(=O)c4ccc5c(c4)oc(=O)n5C)C3)CC2)c1 (stereo unspecified) returned TDP1 cell CPT 18.4µM, RORgamma inh inconclusive, LDHA inh inactive, DT40 TDP1 no CPT 14.6µM, Gal4-VP16 FLuc inactive and IL1B secr inh inactive.
`CCCNC1CCCC1` gave LDHA inh inactive.
Screening Cn1c(=O)oc2cc(S(=O)(=O)N3CCCc4ccccc43)ccc21 returned TDP1 cell CPT 4.11µM, RORgamma inh inactive, LDHA inh inactive, DT40 TDP1 no CPT 5.8µM, Gal4-VP16 FLuc inactive and IL1B secr inh inactive.
Screening CN1CCCCC1c1cccnc1 (stereo unspecified) returned TDP1 cell CPT inactive and DT40 TDP1 no CPT inactive.
`CCCC(=O)O[C@@H]1[C@@H](C)[C@@]2(O)[C@@H](C=C(CO)C[C@@]3(O)C(=O)C(C)=C[C@@H]23)[C@@H]2C(C)(C)[C@]12OC(=O)CCC` gave RORgamma inh inactive and Gal4-VP16 FLuc inactive.
CCCNC(=O)C(C)N1CC=C(c2c[nH]c3ccccc23)CC1 (stereo unspecified) was read as LDHA inh inactive.
For O=C1/C(=C\c2ccc([N+](=O)[O-])cc2)N2CCC1CC2 the results were TDP1 cell CPT inactive, RORgamma inh inactive, LDHA inh inactive, DT40 TDP1 no CPT inconclusive, Gal4-VP16 FLuc inactive and IL1B secr inh -64.
For C[C@@H]1CN([C@H](C)CO)S(=O)(=O)c2ccc(C#Cc3cccc(F)c3)cc2O[C@@H]1CN(C)C(=O)CN1CCOCC1 the results were TDP1 cell CPT inconclusive, LDHA inh inactive, DT40 TDP1 no CPT 18.4µM and IL1B secr inh inconclusive.
For COc1ccc(-n2c(SC)nc3ccccc3c2=O)cc1 the results were TDP1 cell CPT 15µM, RORgamma inh inactive, LDHA inh inactive, DT40 TDP1 no CPT 18µM, Gal4-VP16 FLuc inactive and IL1B secr inh inactive.
`NCC(=O)c1ccc2ccccc2c1` gave TDP1 cell CPT inactive, LDHA inh inactive and DT40 TDP1 no CPT inactive.
For O=C(NN=Cc1ccc(N(CCCl)CCCl)cc1)C(=O)c1c[nH]c2ccccc12 the results were TDP1 cell CPT 20.6µM, LDHA inh inactive, DT40 TDP1 no CPT 14.6µM and IL1B secr inh inactive.
Screening O=C(c1ccc(Cl)cc1)C1CCCN(Cc2ccc3nonc3c2)C1 (stereo unspecified) returned TDP1 cell CPT 16.4µM, RORgamma inh inconclusive, LDHA inh inactive, DT40 TDP1 no CPT inconclusive, Gal4-VP16 FLuc inactive and IL1B secr inh inactive.
For O=C(Oc1ccccc1)N1CCC2(CCN(Cc3nccs3)CC2)CC1 the results were TDP1 cell CPT inactive, RORgamma inh inactive, DT40 TDP1 no CPT inconclusive and Gal4-VP16 FLuc inactive.
Screening COC(=O)C1=C(c2c(C)noc2C)C[C@@H]2CC[C@H]1N2C(=O)N1CCCCC1 returned TDP1 cell CPT inactive, LDHA inh inactive, DT40 TDP1 no CPT inactive and IL1B secr inh inactive.
COc1nc(NC(C)C)nc(N(C#N)CN2C(=O)c3ccccc3S2(=O)=O)n1 was read as TDP1 cell CPT 23µM, RORgamma inh inconclusive, LDHA inh inactive, DT40 TDP1 no CPT inactive, Gal4-VP16 FLuc inconclusive and IL1B secr inh inconclusive.
